In PubChem BioAssay (NCI):
Compounds without any hit were thinned out: in the full panel of roughly 83,000, 20% have a hit.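 Note: values are percent growth. 100 is the growth of untreated cells, values between 100 and 0 indicate rising inhibition; between -100 and 0 indicates cell death.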 Values without a mark were called inactive. Active and inactive are the calls of the source. Rule for the calls: active = growth percent below 10; inactive = the rest.

Legend:
Test in all cases: NCI-60 one-dose screen, 48 h (100 = growth as untreated, 0 = no growth, -100 = all killed)
Conditions in all cases: 10 µM unless noted
[1] = test system: NCI-H23 lung
[2] = test system: NCI-H322M lung
[3] = test system: HOP-62 NSCLC
[4] = test system: NCI-H460 lung
[5] = test system: HOP-92 NSCLC
[6] = test system: NCI-H522 lung
[7] = test system: A549/ATCC NSCLC
[8] = test system: 786-0 renal
[9] = test system: COLO 205 colon
[10] = test system: DU-145 prostate

Compound	growth [1]	growth [2]	growth [3]	growth [4]	growth [5]	growth [6]	growth [7]	growth [8]	growth [9]	growth [10]
O=C(CSc1ccc2nnc(-c3cccc(F)c3)n2n1)Nc1ccc2c(c1)OCO2	76.5%	85%	81.4%	81.1%	-6.23% (active)	85.4%	52.8%	93.6%	112%	77.1%
CCOC(=O)c1c(Cl)c2c(n1Cc1ccccc1)-c1oncc1CCC2	86.9%	94%	80%	81%	84.7%	35.7%	43%	83.1%	56.9%	103%
NC(CCl)=NCCC[C@H](N)C(=O)O	98.3%	99.5%	126%	101%	98.3%	95.4%	97.8%	106%	104%	111%
COc1ccc(Nc2cc(C)nc(NCc3ccccc3)n2)cc1	56%	61.9%	38.5%	11.9%	21.6%	19.9%	7.95% (active)	34.1%	3.51% (active)	45.4%
COc1ccc(C(O)(CCC(C)C)C(CN2CCOCC2)c2ccc(Cl)cc2)cc1 (stereo not given)	74.6%	88.3%	63.6%	86.8%	77.8%	-16.9% (active)	62.4%	73.3%	76.4%	73.8%
COc1cc(C2C(C#N)=C(N)OC3=C2C(=O)c2ccccc2C3=O)cc(OC)c1OC (stereo not given)	31.4%	48.1%	7.45% (active)	9.57% (active)	80.6%	-18.6% (active)	41%	35.6%	89%	25.1%
CN1CCN(Cc2ccc(NC(=O)c3cncc(C#Cc4nc(N)nc5[nH]ncc45)c3)cc2C(F)(F)F)CC1	102%	114%	122%	112%	77.8%	-37.1% (active)	103%	111%	21.6%	74.7%
c1ccc2c(c1)oc1cc3sccc3nc12	101%	99.2%	89.5%	104%	95.1%	93%	102%	96.1%	109%	114%
C1=CC2(C=C1)OC21CCC2(C=CC3(C2)OC3C2CCCCC2)CC1 (stereo not given)	116%	105%	112%	103%	104%	106%	101%	100%	120%	112%
O=C(COc1cc(O)c2c(=O)cc(-c3ccccc3)oc2c1)Nc1ccccc1C(F)(F)F	46.1%	62.2%	16.2%	-42.5% (active)	51.6%	46.6%	0.206% (active)	7.11% (active)	60.1%	52.7%
CCC1=C[C@]2(C3CC(=O)N(c4ccccc4)C3=O)CC(C(C)(C)C)C[C@@H]2[C@@H]2C(=O)N(c3ccccc3)C(=O)[C@H]12 (stereo not given in full)	95.2%	69.3%	82.1%	93.3%	84.5%	57.3%	68.7%	83.8%	93.3%	92%
Cc1nn(-c2nc3ccccc3[nH]2)c2c1C(c1ccc(OCC(N)=O)cc1)CC(=O)N2 (stereo not given)	103%	105%	100%	103%	105%	100%	109%	104%	117%	107%
O=C(Nc1ccc(Cl)cc1)c1cc2ccccc2cc1OP(=O)(O)O	-0.361% (active)	22.7%	32.3%	14.2%	-24% (active)	3.47% (active)	16.4%	20.6%	98.9%	24.9%
COc1cc([C@@H]2NC(=O)NC(C)=C2C(=O)Nc2nc(-c3ccc(Cl)cc3)cs2)ccc1O	96.3%	95.4%	86.1%	102%	103%	84%	97.1%	98.4%	116%	102%
Cc1ccc(Cn2c(N3CCC(C(=O)NCc4cccs4)CC3)nc3ccccc32)cc1	85.2%	114%	85%	82.5%	73.9%	107%	95%	89.1%	96.9%	72.8%
O=C(Nc1ccc(F)cc1F)c1cc(Br)ccc1O	-12.6% (active)	0.898% (active)	-8.56% (active)	4.52% (active)	-25.6% (active)	-12.2% (active)	5.78% (active)	3.19% (active)	7.66% (active)	13.2%
O=C(NC1CCN(Cc2ccccc2)CC1)c1cc(C(=O)NC2CCN(Cc3ccccc3)CC2)cc(C(=O)NC2CCN(Cc3ccccc3)CC2)c1	77.2%	90.3%	58.7%	91.8%	54.3%	-67.7% (active)	39.8%	100%	108%	93.4%
CCCCCCc1cc2cc(-c3nc4ccccc4[nH]3)c(=Nc3ccccc3C)oc2cc1O	50.4%	62.8%	58%	44.8%	13.3%	14.3%	49.9%	46.8%	-94.3% (active)	67.4%
COc1ccc(CCN2C(=O)/C(=C/c3ccc(C4Oc5ccccc5C5CC(c6cccc(OC)c6)=NN54)cc3)SC2=S)cc1 (stereo not given)	99.8%	103%	100%	101%	96.2%	90.3%	103%	105%	107%	101%
O=C(c1ccccc1)N(CCc1ccc(Cl)cc1)C(=S)N(C(=O)c1ccccc1)c1ccccc1	92.7%	111%	118%	106%	71%	105%	97.3%	97.6%	150%	83.9%
CCCCCCC(O)(c1ccc(F)cc1)C(CN1CCOCC1)c1ccccc1 (stereo not given)	25.4%	74.7%	56.9%	16.1%	-16.1% (active)	26.9%	23.9%	44.9%	-21.7% (active)	51.7%
COc1ccc(Cn2c(Br)c3c(c2-c2cc(OC)c(OC)c(OC)c2)CCc2sc(NC(=O)c4ccc(OC)cc4)nc2-3)cc1	91.9%	69.3%	106%	98%	89.1%	85.4%	94.2%	89.8%	107%	102%
COc1cc(C2C3=C(COC3=O)N(CCO)c3cc4c(cc32)OCCO4)cc(OC)c1O (stereo not given)	35.8%	51.6%	32.9%	-3.84% (active)	85.3%	-23.4% (active)	52.8%	19.8%	18.2%	-8.77% (active)
Nc1no[n+]([O-])c1-c1nnc2c(n1)-c1ccccc1C2=O	-40.8% (active)	74.1%	104%	65.8%	55.1%	96%	98.1%	97.2%	42.1%	1.97% (active)
O=S1(=O)CCN(Cc2ccccc2)CC1	98.4%	110%	96.7%	103%	79.5%	104%	104%	95.3%	107%	103%
CC(=S)NC(=O)C(=O)/C=C1/NC(=O)C(=O)S1	97.4%	105%	100%	107%	96.5%	105%	111%	103%	124%	111%
CC1=C(CC(=O)c2cccc([N+](=O)[O-])c2)C(=O)c2ccccc2C1=O	-24.9% (active)	68.7%	-67.2% (active)	-20.9% (active)	-22.3% (active)	-47.2% (active)	-15.3% (active)	-53.2% (active)	108%	-57% (active)
